Measured values published in PubChem BioAssay (NCI).
About 79,000 compounds went through this panel and 15% of them were active in at least one assay; those are over-represented in the sample as a whole. Active and inactive are the calls of the source. No stated cut-off is given here; in the data, active means growth inhibition above about 70%; inactive means the rest.

Tests used:
[1] = NCI Yeast Anticancer Drug Screen. Data for the rad52 strain (AID 147);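 further: 0% = growth of vehicle-treated control cultures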; details: S. cerevisiae rad52 mutant growth inhibition, stronger effect = higher value
Outline: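 Here a repair-compromised yeast strain receives each compound; its growth is then quantified and normalised to vehicle-only controls.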

[2] = NCI Yeast Anticancer Drug Screen. Data for the wt1 strain (AID 149);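 further: 0% = growth of vehicle-treated wt1 cultures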; details: S. cerevisiae wt1 strain (SPY 50644) growth inhibition, stronger effect = higher value
Outline: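 Yeast wt1 strain exposed to compounds; growth inhibition measured relative to vehicle-treated controls.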

[3] = NCI Yeast Anticancer Drug Screen. Data for the rad50EPP+ strain (AID 151);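 further: 0% = growth of vehicle-treated control cultures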; details: S. cerevisiae rad50 mutant strain, stronger effect = higher value
Outline: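 Read-out is yeast growth inhibition relative to vehicle; cells used were the rad50EPP+ strain.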

[4] = NCI Yeast Anticancer Drug Screen. Data for the mgt1 strain (AID 153); details: S. cerevisiae mgt1 mutant growth inhibition, stronger effect = higher value
Outline: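 Measured: inhibition of mgt1 yeast growth by compound, normalized to vehicle-treated cultures.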

[5] = NCI Yeast Anticancer Drug Screen. Data for the rad50 strain (AID 155);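 further: 0% = growth of vehicle-only cultures of the same strain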; details: S. cerevisiae rad50 strain growth inhibition, stronger effect = higher value
Outline: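 Yeast carrying a defined DNA repair defect were exposed to test compounds, and growth was compared with vehicle-treated controls to give percent inhibition.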

[6] = NCI Yeast Anticancer Drug Screen. Data for the mec2-1 strain (AID 157); details: S. cerevisiae mec2-1 strain, stronger effect = higher value
Outline: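 Using mec2-1 yeast: add compound, measure growth, express inhibition versus vehicle-treated cultures.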

[7] = NCI Yeast Anticancer Drug Screen. Data for the rad14 strain (AID 159);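 further: 0% = growth of vehicle-treated control cultures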; details: S. cerevisiae rad14 strain growth inhibition, stronger effect = higher value
Outline: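 Yeast cells carrying a defined DNA-repair defect were exposed to compounds, and growth inhibition was calculated relative to vehicle-treated control cultures.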

[8] = NCI Yeast Anticancer Drug Screen. Data for the sgs1 mgt1 strain (AID 161);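 further: 0% = growth of cultures given vehicle only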; details: S. cerevisiae sgs1 mgt1 strain, stronger effect = higher value
Outline: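 This yeast growth screen uses a strain with defined DNA-repair lesions; compound-treated growth is compared with vehicle-treated growth.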

[9] = NCI Yeast Anticancer Drug Screen. Data for the CLN2oe strain (AID 163);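 further: 0% = growth of vehicle-only control cultures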; details: S. cerevisiae CLN2oe strain, stronger effect = higher value
Outline: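 Whole-cell yeast growth assay. A strain engineered for altered cell-cycle control received compound, and inhibition relative to vehicle-treated cultures was recorded.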

[10] = NCI Yeast Anticancer Drug Screen. Data for the cln2 rad14 strain (AID 165);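 further: 0% = growth equal to vehicle treated cultures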; details: S. cerevisiae cln2 rad14 strain, stronger effect = higher value
Outline: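 Yeast strain cln2 rad14, bearing defects in cell cycle control and DNA repair, serves as the test system; values reflect growth inhibition compared with vehicle.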

[11] = NCI Yeast Anticancer Drug Screen. Data for the bub3 strain (AID 167); details: S. cerevisiae bub3 mutant strain, stronger effect = higher value
Outline: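 Compounds were applied to a genetically altered yeast strain carrying a cell-cycle control defect. Growth inhibition was scored against vehicle-treated controls.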

[12] = NCI Yeast Anticancer Drug Screen. Data for the wt2 strain (AID 169);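 further: 0% = growth of vehicle-treated yeast cultures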; details: S. cerevisiae wt2 strain growth inhibition, stronger effect = higher value
Outline: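 Treated yeast vs. vehicle-treated yeast: growth inhibition determined.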

[13] = NCI Yeast Anticancer Drug Screen. Data for the mlh1 strain (AID 171);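 further: 0% = growth of vehicle-treated control cultures of the same strain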; details: S. cerevisiae mlh1 strain growth inhibition, stronger effect = higher value
Outline: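 A yeast strain with a defined genetic lesion serves as the test organism. Cultures receive compound or vehicle, and growth is measured.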

[14] = NCI Yeast Anticancer Drug Screen. Data for the sgs1 strain (AID 173);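 further: 0% = growth of vehicle-only control cultures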; details: S. cerevisiae sgs1 mutant, stronger effect = higher value
Outline: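 A genetically defined yeast mutant is incubated with the test compound, and its growth is compared to that of the same strain given vehicle.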

[15] = NCI Yeast Anticancer Drug Screen. Data for the mlh1 rad18 strain (AID 175); details: S. cerevisiae mlh1 rad18 strain growth inhibition, stronger effect = higher value
Outline: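 Steps: expose repair-defective yeast to compound; measure growth; express inhibition against vehicle-treated controls.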

[16] = NCI Yeast Anticancer Drug Screen. Data for the rad18 strain (AID 177); details: S. cerevisiae rad18 mutant growth inhibition, stronger effect = higher value
Outline: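 Measured value is growth inhibition of a yeast strain bearing a DNA repair alteration, referenced to vehicle-treated cells.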

[17] = at 5.0 µM (retest, dose inferred, filed as 0.5)
[18] = at 50.0 µM (retest, dose inferred, filed as 5.0)

Measured: growth inhibition

CCC(=O)Oc1c(Cl)cc(Cl)c2ccccc12
active: [15]; [18] 77% | [16]; at 100.0 µM 73%
inactive: [1]; at 1.2 µM -2% | [1]; at 3.7 µM -2% | [1]; at 11.0 µM -1% | [1]; at 33.0 µM 4% | [1]; at 100.0 µM 54% | [2]; at 1.2 µM -4% | [2]; at 3.7 µM -4% | [2]; at 11.0 µM -4% | [2]; at 33.0 µM -6% | [2]; at 100.0 µM 13% | [3]; at 1.2 µM -2% | [3]; at 3.7 µM 4% | [3]; at 11.0 µM 10% | [3]; at 33.0 µM 15% | [3]; at 100.0 µM 49% | [4]; at 1.2 µM -8% | [4]; at 3.7 µM -10% | [4]; at 11.0 µM -2% | [4]; at 33.0 µM 3% | [4]; at 100.0 µM 28% | [5]; at 1.2 µM -5% | [5]; at 3.7 µM -4% | [5]; [17] 8% | [5]; at 11.0 µM -1% | [5]; at 33.0 µM 5% | [5]; [18] -53% | [5]; at 50.0 µM 20.1% | [5]; at 100.0 µM 35% | [6]; at 1.2 µM -2% | [6]; at 3.7 µM -2% | [6]; [17] -9% | [6]; at 11.0 µM -2% | [6]; at 33.0 µM 0% | [6]; [18] -1% | [6]; at 50.0 µM -8.5% | [6]; at 100.0 µM 32% | [7]; at 1.2 µM -7% | [7]; at 3.7 µM -4% | [7]; at 11.0 µM 0% | [7]; at 33.0 µM 9% | [7]; at 100.0 µM 39% | [8]; [17] -9% | [8]; [18] 49% | [8]; at 50.0 µM 32% | [9]; at 1.2 µM -5% | [9]; at 3.7 µM -2% | [9]; at 11.0 µM -7% | [9]; at 33.0 µM -6% | [9]; at 100.0 µM 22% | [10]; [17] -16% | [10]; [18] 18% | [10]; at 50.0 µM 15.2% | [11]; at 1.2 µM -4% | [11]; at 3.7 µM -6% | [11]; [17] 2% | [11]; at 11.0 µM -9% | [11]; at 33.0 µM -12% | [11]; [18] -5% | [11]; at 50.0 µM 12.1% | [11]; at 100.0 µM 3% | [12]; at 1.2 µM -4% | [12]; at 3.7 µM -5% | [12]; at 11.0 µM -5% | [12]; at 33.0 µM -5% | [12]; at 100.0 µM 20% | [13]; at 1.2 µM -2% | [13]; at 3.7 µM -2% | [13]; at 11.0 µM 0% | [13]; at 33.0 µM 10% | [13]; at 100.0 µM 38% | [14]; at 1.2 µM -4% | [14]; at 3.7 µM -3% | [14]; at 11.0 µM 2% | [14]; at 33.0 µM 9% | [14]; at 100.0 µM 43% | [15]; [17] -10% | [15]; at 50.0 µM 10.9% | [16]; at 1.2 µM -3% | [16]; at 3.7 µM 1% | [16]; at 11.0 µM 1% | [16]; at 33.0 µM 5%

CCCCCCCCCCCC1=C(O)C(=O)C=C(O)C1=O
inactive: [1]; at 1.2 µM -7% | [1]; at 3.7 µM -2% | [1]; at 11.0 µM 68% | [2]; at 1.2 µM -4% | [2]; at 3.7 µM -7% | [2]; at 11.0 µM 64% | [3]; at 1.2 µM -5% | [3]; at 3.7 µM -14% | [3]; at 11.0 µM 31% | [4]; at 1.2 µM -3% | [4]; at 3.7 µM -5% | [4]; at 11.0 µM 22% | [5]; at 1.2 µM -15% | [5]; at 3.7 µM -15% | [5]; [17] 32% | [5]; at 11.0 µM 36% | [5]; at 50.0 µM 46.5% | [6]; at 1.2 µM -7% | [6]; at 3.7 µM -4%
active: [1]; at 33.0 µM 88% | [1]; at 100.0 µM 94% | [2]; at 33.0 µM 94% | [2]; at 100.0 µM 91% | [3]; at 33.0 µM 79% | [3]; at 100.0 µM 84% | [4]; at 33.0 µM 89% | [4]; at 100.0 µM 91% | [5]; at 33.0 µM 94% | [5]; [18] 79% | [5]; at 100.0 µM 93%
